What all share (assay): NCI-60 one-dose screen, 48 h (100 = growth as untreated, 0 = no growth, -100 = all killed)
Conditions in all cases: 10 µM

The test system of experiment [1] is T-47D breast.
Experiment [2] concerns BT-549 breast.
Experiment [3] concerns MDA-MB-435 melanoma.
Experiment [4] deals with SW-620 colon.
Experiment [5] concerns MCF7 breast.
Experiment [6] has as its system HCT-116 colon.
Experiment [7] has as its system HCC-2998 colon.
Experiment [8] concerns KM12 colon.

The panel holds about 83,000 compounds, 20% with a hit somewhere; the sample as a whole holds those more often.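 Single-concentration screen, 48 h exposure, 96-well plates. Endpoint: percent growth. Below 10 = active.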 A number with no mark means an inactive call. The source made the active and inactive calls.

In the case of `COc1ccc(-c2cc(-c3ccccc3)nc(SCCCC(=O)NO)n2)cc1`, the growth in experiment [1] was -1.07% (active); in experiment [2] it was 19.6%; in experiment [3], -3.03% (active); in experiment [4] it was 2.34% (active); in experiment [5], -5.14% (active); in experiment [6] it was 3.36% (active). For the same compound, the figures for the growth in experiment [7] and in experiment [8] were -16.6% (active) and 17.3%, respectively.

As to `CC(C1=C(CN(C(=O)Cc2cn(-c3ccccc3)nc2-c2ccc(Cl)cc2)C(C)C)Cc2ccccc21)c1ccccn1` (configuration not stated), the growth is 40.6% in experiment [1]; 88% in experiment [2]; 70.1% in experiment [3]; 75.8% in experiment [4]; 41.2% in experiment [5]; 31.9% in experiment [6]. In addition, the results for the growth in experiment [7] and in experiment [8] were 68% and 54.8%, respectively.

Regarding `CCOC(=O)c1cc(C(=O)c2ccc(OC)c(OC)c2)n2ccncc12`, the growth in experiment [1] is 78.8%; in experiment [2], 84.5%; in experiment [3] it was 104%; in experiment [4], 100%; in experiment [5], 79.6%; in experiment [6], 93.3%. In addition, the growth in experiment [7] and in experiment [8] was 101% each time.

On to `COc1cccc(C2C(C#N)=C(N)Oc3cc(N)ccc32)c1` (configuration not stated), for which the growth is 10.4% in experiment [1]; 47.3% in experiment [2]; -30.5% (active) in experiment [3]; 18.7% in experiment [4]; 12.1% in experiment [5]; 23.2% in experiment [6]. Further, the growth in experiment [7] was 39.1%; in experiment [8] it was 24.6%.

With `COc1ccc2c(c1)OC(N)=C(C#N)C2c1cc(OC)c(OC)c(OC)c1` (configuration not stated), the growth in experiment [1] is 16.7%; in experiment [2], 5.64% (active); in experiment [3] it was -16.7% (active); in experiment [4], 17.1%; in experiment [5], 13.3%; in experiment [6] it was 3.4% (active). Besides, the growth in experiment [7] is 15%; in experiment [8], -10.3% (active).

`Cc1ccc(NC(=S)NNC(=S)Nc2ccc(C)cc2)cc1`: the growth was 46.8% in experiment [1]; 71.7% in experiment [2]; -1.34% (active) in experiment [3]; 44.3% in experiment [4]; 29.3% in experiment [5]; 34.5% in experiment [6]. Moreover, the growth in experiment [7] was 68.9%; in experiment [8] it was 60.5%.

`COc1cc(-c2nn(-c3cccc(NC(=O)CN4CCOCC4)c3)cc2-c2cccnc2)ccc1Cl`: the growth in experiment [1] is 72.2%; in experiment [2], 62.2%; in experiment [3], 6.77% (active); in experiment [4] it was 62.2%; in experiment [5], 62.4%; in experiment [6], 82.7%. For the same compound, the growth in experiment [7] was 112%; in experiment [8], 71.9%.

With `COc1cc(OC)c2c(=O)c(O)c(-c3ccccc3)oc2c1`, the growth was 92.1% in experiment [1]; 85.6% in experiment [2]; 86.9% in experiment [3]; 77.7% in experiment [4]; 70.1% in experiment [5]; 63.1% in experiment [6]. The results for the growth in experiment [7] and in experiment [8] were 83.9% and 78.7%, respectively.

Turning to `CNC(=O)c1cn2c3c(c(N4CCN(C)CC4)c(F)cc3c1=O)OC[C@@H]2C`, the growth was 98.9% in experiment [1]; 104% in experiment [2]; 104% in experiment [3]; 99.9% in experiment [4]; 95.8% in experiment [5]; 104% in experiment [6]. The growth was 108% in experiment [7] and 100% in experiment [8].

As for `CC(C)Cc1ccc([C@H](C)C(=O)O)cc1`, the growth in experiment [1] was 102%; in experiment [2] it was 107%; in experiment [3], 103%; in experiment [4] it was 110%; in experiment [5], 94.8%; in experiment [6], 103%. Besides, the growth in experiment [7] and in experiment [8] was 108% in each case.

Take `Cc1cc(SC#N)cc(C(C)(C)C)c1O`: the growth in experiment [1] is 80%; in experiment [2] it was 87.3%; in experiment [3], 107%; in experiment [4] it was 120%; in experiment [5] it was 97.4%; in experiment [6], 70.9%. For the same compound, the growth is 109% in experiment [7] and 105% in experiment [8].

As to `CS(=O)(=O)c1nccc(-c2c(-c3cccc(OCCN4CCOCC4)c3)nc3sccn23)n1`, the growth in experiment [1] was 81%; in experiment [2], 108%; in experiment [3], 98.4%; in experiment [4], 97.7%; in experiment [5], 69.3%; in experiment [6], 78.4%. Also, the growth in experiment [7] is 101%; in experiment [8] it was 96.6%.

For the compound `Cc1ccc(/C=C2/C(=O)N(C)c3ccc(S(=O)(=O)Nc4ccc(C(C)(C)C)cc4)cc32)s1`, the growth in experiment [1] is 80.5%; in experiment [2], 97.1%; in experiment [3], 83.1%; in experiment [4] it was 96.7%; in experiment [5], 72.4%; in experiment [6] it was 55.4%. Further, the growth is 87.8% in experiment [7] and 82.4% in experiment [8].

Consider `COc1cc(-c2ccc[nH]2)[nH]c1/C=C1\N=C(C)C(C(=O)NC(C)C)=C1C`, for which the growth in experiment [1] was 34%; in experiment [2], 43.8%; in experiment [3], 14.9%; in experiment [4], 7.72% (active); in experiment [5] it was 7.83% (active); in experiment [6], 4.6% (active). Moreover, the growth was 21.2% in experiment [7] and 19.3% in experiment [8].

As to `CC1CCCC(C(=O)O)C1C(=O)O` (configuration not stated), the growth is 90.9% in experiment [1]; 95.9% in experiment [2]; 102% in experiment [3]; 98.9% in experiment [4]; 103% in experiment [5]; 99.5% in experiment [6]. The growth was 92.9% in experiment [7] and 106% in experiment [8].

Take `COc1cc(-c2nn(-c3cccc(NC(=O)CCNc4ccc(N5CCOCC5)cc4)c3)cc2-c2ccncc2)ccc1Cl`: the growth was 15.2% in experiment [1]; 19.8% in experiment [2]; 14.3% in experiment [3]; 18.6% in experiment [4]; 7.35% (active) in experiment [5]; 5.29% (active) in experiment [6]. Moreover, the growth was 43.3% in experiment [7] and 20.4% in experiment [8].

Turning to `COc1ccc2cc(-c3nc4ccccc4s3)c(Cl)nc2c1OC`, the growth is 91.2% in experiment [1]; 114% in experiment [2]; 110% in experiment [3]; 93.8% in experiment [4]; 92.9% in experiment [5]; 108% in experiment [6]. In addition, the growth is 105% in experiment [7] and 101% in experiment [8].

With `Nc1ccn(Cc2nnc(CCC(=O)c3nc4ccccc4[nH]3)o2)c(=O)n1`, the growth in experiment [1] was 71.6%; in experiment [2], 74.5%; in experiment [3] it was 91.9%; in experiment [4], 83.5%; in experiment [5], 35.7%; in experiment [6], 63.8%. In addition, the growth in experiment [7] is 79.8%; in experiment [8] it was 84.4%.

For `Nc1nc(Cn2c(-c3nonc3N)nc3ccccc32)nc(N2CCCCC2)n1`, the growth in experiment [1] is 83%; in experiment [2], 89%; in experiment [3], 39.2%; in experiment [4] it was 94.4%; in experiment [5] it was 83.5%; in experiment [6], 87.7%. Besides, the growth in experiment [7] was 95.9%; in experiment [8], 75.6%.

In the case of `CC(C)c1cc(N=O)cc(C(C)C)c1O`, the growth in experiment [1] was 108%; in experiment [2], 111%; in experiment [3], 109%; in experiment [4], 100%; in experiment [5] it was 103%; in experiment [6], 110%. Further, the results for the growth in experiment [7] and in experiment [8] were 104% and 111%, respectively.

As for `O=C(CCNC(=O)c1nc(-c2ccccc2)n(-c2ccc(Cl)cc2)n1)NO`, the growth in experiment [1] is 78.7%; in experiment [2], 115%; in experiment [3] it was 106%; in experiment [4], 106%; in experiment [5], 102%; in experiment [6] it was 94%. The figures for the growth in experiment [7] and in experiment [8] were 93.5% and 93.7%, respectively.

For the compound `O=C1c2ccccc2C(=O)N1CCCCNc1ccccc1`, the growth in experiment [1] was 124%; in experiment [2] it was 61.7%; in experiment [3], 118%; in experiment [4], 105%; in experiment [5] it was 111%; in experiment [6] it was 97.5%. For the same compound, the growth in experiment [7] is 108%; in experiment [8], 67%.

Consider `COC(=O)c1c[nH]c2cc(OC(C)C)c(OC(C)C)cc2c1=O`, for which the growth is 103% in experiment [1]; 112% in experiment [2]; 106% in experiment [3]; 105% in experiment [4]; 84.8% in experiment [5]; 102% in experiment [6]. The growth is 104% in experiment [7] and 106% in experiment [8].

Regarding `O=C(CCCSc1nc(-c2ccc(Cl)cc2)cc(-c2ccc(Cl)cc2)n1)NO`, the growth in experiment [1] was 24.6%; in experiment [2], 31.9%; in experiment [3] it was 24%; in experiment [4], 23.9%; in experiment [5], 2.7% (active); in experiment [6] it was 11.5%. The figures for the growth in experiment [7] and in experiment [8] were 7.09% (active) and 26.3%, respectively.

Turning to `CCN(CC)CC(=O)N(CC)c1ccc(C)c(Cl)c1`, the growth in experiment [1] was 90.3%; in experiment [2] it was 98.1%; in experiment [3], 103%; in experiment [4], 97.3%; in experiment [5], 98.6%; in experiment [6], 98.7%. Further, the growth in experiment [7] is 102%; in experiment [8], 97.9%.

In the case of `CCOC(=O)Cn1c(=O)c2sc3ncccc3c2n2nnc(-c3ccccc3)c12`, the growth in experiment [1] was 94.3%; in experiment [2], 98.2%; in experiment [3], 104%; in experiment [4], 119%; in experiment [5] it was 79.8%; in experiment [6], 91.5%. For the same compound, the growth in experiment [7] and in experiment [8] was 114% each time.

With `Clc1nc2ccccc2cc1Cn1nnc(Cc2ccccc2)n1`, the growth was 26.1% in experiment [1]; 38.9% in experiment [2]; 65.3% in experiment [3]; 86.6% in experiment [4]; 45.8% in experiment [5]; 35.1% in experiment [6]. For the same compound, the results for the growth in experiment [7] and in experiment [8] were 81.3% and 66.3%, respectively.

Consider `COc1cc2c3c(n(C4CCN(C)CC4)c(=O)c2cc1OC)-c1cc2c(cc1C3=O)OCO2`, for which the growth in experiment [1] was 31%; in experiment [2] it was 59.7%; in experiment [3], 84.5%; in experiment [4], 56.2%; in experiment [5], 24.8%; in experiment [6], 40.8%. The growth was 66.3% in experiment [7] and 75.9% in experiment [8].

Take `CCCCc1oc2ccccc2c1C(=O)c1cc(I)c(OCCN(CC)CC)c(I)c1`: the growth in experiment [1] was 7% (active); in experiment [2], -50% (active); in experiment [3], -56.2% (active); in experiment [4], -96.3% (active); in experiment [5] it was -67% (active); in experiment [6], -61.4% (active). Besides, the growth is -88.5% (active) in experiment [7] and -47.6% (active) in experiment [8].
